From ChEMBL document CHEMBL3988442, “University of Dundee, Small-Polar-MMV Screening Library” (2021) come the findings set out here.

In all, about 48,000 compounds went through this assay and about 13,000 (27%) showed an effect of 50% or more. This is one part of the list.

This assay concerns Wolbachia pipientis. Put plainly: Anti-Wolbachia Cell-Based Screen. The format is functional. Also on record: scale not given: in the data most compounds retested in dose-response had high values. The conditions noted are these: 5 µM.
Regarding `CC(=O)c1cc(C(=O)N2CCC(CC(C)C)C2)c(=O)[nH]c1C` (stereo unspecified), the “Percent Effect” value is reported as 6.103%. The same measure for `CC(C)Oc1cccc(CN(C)C(=O)Cc2ccon2)c1`: 7.051%. The same measure for `CC1CCCCN1C(=O)c1nc2c(n1C(C)C)CCN(C(=O)C1CC1)C2` (stereo unspecified): -21.18%; for `Cn1cc(CCNC(=O)C2(c3cccc(Cl)c3)CC2)cn1`: 11.84%; for `O=C(NCCNC(=O)N1CCC(c2ccccc2)C1)C1CC1` (stereo unspecified): -9.135%. In the case of `CSCCC(=O)N1CCC(c2nnc(CN(C)CCO)n2C)CC1` it was 26.9%; in that of `Fc1cnccc1CN1CCCC2(CCN(c3ncccn3)CC2)C1.O=C(O)C(F)(F)F`, -3.022%; in that of `OC1(CN2CCCC2)CCCN(Cc2cnc(-c3ccccc3)nc2)C1` (stereo unspecified), 1.78%.

For the molecule `Cc1nccn1-c1cc(CNC(=O)C2CCC(=O)N2)ccn1` (stereo unspecified), the “Percent Effect” value was -0.872%. The same measure for `O=C(NCC1CCCO1)c1nc2c(s1)CCCN2CC1CC1` (stereo unspecified): 97.2%; for `C=Cc1ccc(C(=O)NC2CCCc3nc(N(C)C)ncc32)cc1` (stereo unspecified): 4.134%. On to `Cc1cn[nH]c1C1CCCCN1C(=O)CCc1ccc(F)cc1` (stereo unspecified), for which the “Percent Effect” value is given as 129.4%. `COc1ccc2c(c1)ncn2C[C@]1(O)CCCN2CCCC[C@@H]21`: the “Percent Effect” value worked out at 108.1%. In the case of `COC(=O)C(C)(C)NC(=O)C1CC(=O)N(C)C1` (stereo unspecified) it was -1.781%.

For the molecule `CN(Cc1nc(-c2ccccc2)c[nH]1)C(=O)NCC(=O)NC(C)(C)C`, the “Percent Effect” value is given as -12.98%. On to `CCc1nnc2n1CCN(c1nc(C)cc(N(C)C)n1)C2`, for which the “Percent Effect” value is 1.842%. The same measure for `Cc1cnn(CC2CCCN2C(=O)CCc2ccc3c(c2)OCO3)c1` (stereo unspecified): 126.1%. In the case of `CCc1nc(CC)n(CC(=O)NCc2ccccc2C)n1` it was 109.4%. The same measure for `COCCN1CCc2cc(C(=O)NCC3CC3)c(NC(C)C)nc2CC1.O=C(O)C(F)(F)F.O=C(O)C(F)(F)F`: -15.94%; for `COc1ccc(C)cc1CC(=O)Nc1cc(C)n[nH]1`: 4.97%; for `Cc1ccccc1NC(=O)NCCn1nc(C(F)(F)F)n(C)c1=O`: 4.371%. Take `O=C1N(c2ccc(Cl)cc2)Cc2n[nH]c(=O)n21`: the “Percent Effect” value is 3.53%. The same measure for `O=C(C1CCOC1)N1CCc2ncnc(-c3cccnc3)c2CC1` (stereo unspecified): 8.249%; for `Cc1c(C(=O)NCCCS(C)(=O)=O)cccc1-c1ccccn1`: 78.39%. In the case of `CC(=O)N1CCCN(C(=O)NCCc2ccc(Cl)s2)CC1` it was 4.085%; in that of `CCc1csc(C2CCCN(C(=O)c3ncccn3)C2)n1` (stereo unspecified), 104%. In the case of `CCN(CC)Cc1ccccc1NCc1c(C)noc1C` it was -28.25%; in that of `NCCO[C@H]1C[C@@H](O)C12CCN(Cc1c(F)cccc1F)CC2`, -12.61%; in that of `Cc1ccc(CNC(=O)NCc2cccnc2N(C)C)s1`, -3.895%. Consider `Cc1nnc2n1CCN(C(=O)c1ccn(-c3cccc(F)c3)n1)C2`, for which the “Percent Effect” value is 108.9%.

For the molecule `Cc1nnc2n1CCN(C(=O)c1cnc3c(cnn3CC(C)C)c1)C2`, the “Percent Effect” value was -2.285%.
